# This is part of a sample that, as a whole, favours compounds with a hit. Of some 83,000 tested, about 20% had one in any assay.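 The test compound was applied at a single concentration to cells in 96-well plates for 48 hours, and percent growth was recorded.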 Calls of active or inactive are those of the source. The calls were made as follows: active = growth percent below 10; inactive = the rest.
# Tested on: SK-MEL-2 melanoma
# Experiment: NCI-60 one-dose screen, 48 h (100 = growth as untreated, 0 = no growth, -100 = all killed)
# Conditions: 10 µM unless noted
row,Structure (SMILES),growth
1,CCCCCN1C=C/C(=C\C(=O)N(C)c2ccc(Oc3ccccc3)cc2)c2ccccc21,98% (inactive)
2,O=C1Nc2cc(-c3ccc(NC(=O)C4CC4)cc3)ccc2/C1=C/c1ccc[nH]1,109% (inactive)
3,COc1cc2nc(-c3ccc(Cl)cc3)cc(OCCCN3CCCC3)c2cc1OC,71.1% (inactive)
4,CCCOC(=O)N[C@H]1CCc2c(Cl)c(OC)c(OC)c(OC)c2-c2ccc(SC)c(=O)cc21,48.2% (inactive)
5,CCCCCCOc1ccc(/C=N/Nc2cc(C)nc3ccc(Cl)cc23)cc1,93.9% (inactive)
6,Nc1c(C(=O)Nc2cccc3cnccc23)sc2nc3c(cc12)CN(Cc1ccccc1)CC3,116% (inactive)
7,CCCCOc1ccc(/C(C)=N/Nc2cc(C)nc3ccc(Br)cc23)cc1,108% (inactive)
8,Cc1cnc(C(=O)Nc2nc3ccc(S(=O)(=O)Nc4ccc(C(C)(C)C)cc4)cc3[nH]2)cn1,51.1% (inactive)
9,CCN1CCN(CCNc2nccc(-c3c(-c4cccc(OC)c4)nc4occn34)n2)S1(=O)=O,93.6% (inactive)
10,CCCCOc1ccc(/C=N/Nc2cc(C)nc3ccc(Br)cc23)cc1,106% (inactive)
11,O=c1[nH]nc(-c2ccccc2)c2sc3ncc(-c4ccc(Br)cc4)n3c12,18.4% (inactive)
12,O=C(Nc1ccc(NC(=O)c2cc(=O)[nH]c3ccccc23)cc1)Nc1cccc(Cl)c1,101% (inactive)
13,N#Cc1cc(-c2nc3ccccc3s2)c(=O)n(NS(=O)(=O)c2ccccc2)c1N,104% (inactive)
14,Oc1ccc(C(c2ccc(O)cc2)c2ccc(Br)cn2)cc1,31.6% (inactive)
15,CCOC(=O)[C@@H]1CCCN(S(=O)(=O)c2ccc(S(=O)(=O)N(CC)CC)c(F)c2)C1,62.6% (inactive)
16,N#Cc1cccc(-c2ccc3c(c2)NC(=O)/C3=C\c2ccc[nH]2)c1,81.2% (inactive)
17,O=[N+]([O-])c1cc(Br)c2cccc3c2c1CC3,118% (inactive)
18,NS(=O)(=O)c1ccc(Cn2c(SCC(=O)N/N=C/c3ccccc3O)nc3ccccc3c2=O)cc1,36.6% (inactive)
19,CCNC(=O)Oc1ccc(/C(=C(\C)c2ccccc2)c2ccc(OCCN(CC)CC)cc2)cc1,97.6% (inactive)

row,Structure (SMILES),growth
1,COc1ccc(C(=O)/C=C/c2cc3ccccc3n3nnnc23)cc1,106% (inactive)
2,O=C(N/N=C/c1ccc(Oc2ccccc2)cc1)c1cnn2c1NC(c1ccccc1)C2 (stereo not drawn),4.54% (active)
3,NC1=NN=C(N)C1=Cc1cc2ccccc2n2nnnc12,102% (inactive)
4,CCSCC1CC(O)(c2ccccc2)CC(c2ccc(F)cc2)O1 (stereo not drawn),4.62% (active)
5,Cc1cccc(NC(=O)Nc2ccc(-n3cnc4cc(-c5ccc(O)cc5)ccc43)cc2)c1,18.1% (inactive)
6,COc1ccc(/C=C(\C#N)n2nc3cccc(F)c3n2)cc1,100% (inactive)
7,Nc1n[nH]c2cccc(C#Cc3cccc(C(=O)Nc4cccc(C(F)(F)F)c4)c3)c12,33.8% (inactive)
8,O=C(Nc1ccccc1C(=O)N/N=C(\c1ccccc1)c1ccccn1)c1ccc(F)cc1,37.2% (inactive)
9,C=C1C(=O)O[C@H]2[C@H]1CC/C(C(=O)NCCCCCNC(=O)/C1=C/CC[C@@]3(C)O[C@H]3[C@H]3OC(=O)C(=C)[C@@H]3CC1)=C\CC[C@@]1(C)O[C@@H]21,107% (inactive)
10,N#Cc1c(NCc2ccccc2I)sc2c1CCCCC2,105% (inactive)
11,C=C1C(=O)O[C@H]2[C@H]1CC/C(COC(=O)NCC(C)c1ccc(CC(C)C)cc1)=C\CC[C@@]1(C)O[C@@H]21 (stereo partly drawn),-45.2% (active)
12,Cc1cc(C(=O)/C=C/c2ccc[nH]2)ccc1-n1ccc(C(F)(F)F)n1,96.5% (inactive)
13,C=C1C(=O)O[C@H]2[C@H]1CC/C(CNC(=O)/C=C/c1cccc(OC)c1)=C\CC[C@@]1(C)O[C@@H]21,55.6% (inactive)
14,COc1cc(/C=N/NC(=O)c2cnn3c2NC(c2ccccc2)C3)ccc1Oc1ccccc1 (stereo not drawn),1.74% (active)
15,COc1cc(C2=C(c3cn(C)c4ccccc34)COC2=O)cc(OC)c1OC,27.7% (inactive)
16,COc1cc(/C=C\C(=O)O)ccc1OCc1ccccc1,93.5% (inactive)
17,COc1cc2c(=O)n(CCN)c3c4cc5c(cc4ccc3c2cc1OC)OCO5,47.2% (inactive)
18,CCCCCN1C=C/C(=C\C(=O)N(C)c2ccc(OC(F)(F)F)cc2)c2ccccc21,101% (inactive)
19,CN(C)CC(O)c1ccc(/C=C/c2ccc(Cl)cc2)cc1 (stereo not drawn),-63.9% (active)
